B1: VH:VL chains; a variant is named by its letters at X, in order (parent)
chain 1: QVQLVQSGAEVKKPGASVKVSCKASGYTFTDYXMHWVRQAPGQGLEWMGXVNPNXXXTTYNQKFEGRVTMTTDTSTSTAYMELRSLRSDDTAVYYCARXNXLDXWGQGTTVTVSS
chain 2: DIQMTQSPSSLSASVGDRVTITCSVSSSVSSIYLHWYQQKPGKAPKLLIYSTSNLASGVPSRFSGSGSGTDFTLTISSLQPEDFATYYCQVYSGYPLTFGGGTKVEIK

The list shows a part of the results. No count for the full screen is at hand.

The assay covers variants of B1. Kind of assay: yeast display scFab, FACS + sequencing. The conditions noted are these: with MET. In a few lines: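 A yeast surface library of scFab variants carrying heavy-chain CDR mutations went through two magnetic enrichment rounds on Protein A beads coated with HGFR-Fc, then FACS. For sorting, cells were labelled for 3 h at room temperature with 1 nM HGFR-Fc and anti-Myc in PBSB containing 1% milk, and the top 50% of antigen-positive cells were gated. Input and round-3 sorted populations were deep sequenced in two replicates. A sequence was called an antigen binder if it appeared in both antigen-positive samples and a non-binder if it appeared only in the input.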
With YTGTSDLA, the antigen binding call was “no binding”. For the variant FRGRGAGA, the antigen binding call is recorded as “binds”. For FRGRGYGA, the antigen binding call is listed as “no binding”. With FRGRGVGA, the antigen binding call is recorded as “binds”. Regarding YRGRGVGA, the antigen binding call is given as “binds”. The value for ARGGDDGA was “no binding”.

Take VRGKGSLA: the antigen binding call is on record as “binds”. Turning to VKGKGDLA, the antigen binding call is listed as “no binding”. As to VTGEDSLA, the antigen binding call is listed as “no binding”.

For the variant ATGTGSGA, the antigen binding call is reported as “no binding”. The value for VGGTGSGA was “no binding”; that for VRGKGSGA was “binds”.

On to VAEKGSGA, for which the antigen binding call is “no binding”. On to VRGTGSGA, for which the antigen binding call is reported as “binds”.

For the variant VGGTSSGA, the antigen binding call is given as “no binding”. With FERTSVWF chain 1 L45F, the antigen binding call was “no binding”. SAGGDYVF: the antigen binding call is given as “no binding”. For the variant YTGEGDGV, the antigen binding call was “no binding”.

As to DREEGDAV, the antigen binding call is “no binding”. Take YRGEGDAA: the antigen binding call is “no binding”. YTTRGSWV: the antigen binding call is reported as “no binding”. As for YTGEGSWV, the antigen binding call was “binds”.

Turning to YRGEGDAV, the antigen binding call is given as “binds”. With YRGESAWV, the antigen binding call is on record as “binds”. Turning to YRGRSAWV, the antigen binding call is “binds”.

VTKAASWV: the antigen binding call is given as “no binding”. In the case of SEEASAVY, the antigen binding call is given as “no binding”. Turning to DKTGDDGS, the antigen binding call is reported as “no binding”. The value for YRGEGAWV was “binds”; that for YRGRDSSS was “binds”; that for YRGRSASS was “binds”.

Consider YRGRDDLA, for which the antigen binding call is “no binding”. Regarding VEGAAAGS, the antigen binding call is recorded as “no binding”. The value for YRGAAASS was “binds”; that for YRGRDASA was “binds”. In the case of ATGEGDGV, the antigen binding call is given as “no binding”.

For SEARSFGV, the antigen binding call was “no binding”. For the variant YRGRDASS, the antigen binding call is recorded as “binds”. Turning to YRGRSAGS, the antigen binding call is on record as “binds”. Consider DAGGASGV, for which the antigen binding call is reported as “no binding”. On to VERASAVV, for which the antigen binding call is “no binding”. Then VRRRGAGV, with “binds”; and VRGTDAGV, with “no binding”. VRRRGAVV: the antigen binding call is “binds”. Then VRGTDAVV, with “no binding”; and SGRGNSGV, with “no binding”; and DARADSGV, with “no binding”.

In the case of AARADDGV, the antigen binding call is “no binding”. With YGAKGDGV, the antigen binding call was “no binding”. For YRAKGAGV, the antigen binding call is listed as “binds”.

Regarding YRTRDSGV, the antigen binding call is recorded as “binds”. For the variant YRAKGSGV, the antigen binding call is given as “binds”. Regarding YRTKGSGV, the antigen binding call is recorded as “binds”. In the case of DTGTGASD, the antigen binding call is given as “no binding”. Turning to VAGGDAGV, the antigen binding call is given as “no binding”.

Turning to AREEGFSV, the antigen binding call is on record as “no binding”.

As to DRAGDDVV, the antigen binding call was “no binding”.

With YRAGDAVV, the antigen binding call is “binds”. Then YRAKGAVV, with “binds”. Regarding ARAGDAVV, the antigen binding call is listed as “no binding”. As for AARADSSA, the antigen binding call is “no binding”. Turning to VGGGADVA, the antigen binding call is “no binding”. VTKTGDAV: the antigen binding call was “binds”. The value for YTGTSDAV was “no binding”; that for VTAGSDAV was “no binding”; that for VTGTGDAV was “no binding”. In the case of YTKTGDAV, the antigen binding call is on record as “binds”. For VTKTGAAA, the antigen binding call was “binds”. For the variant VTKTGDVA, the antigen binding call is “no binding”. As for YTERGDAV, the antigen binding call is “no binding”. Regarding VTTKSAAA, the antigen binding call is “no binding”. For DKEGGYSV, the antigen binding call is on record as “no binding”. On to DAKEGSLD, for which the antigen binding call is “no binding”. The value for SAAGADWS was “no binding”; that for YRTAGAGV was “binds”. As to YRTAGSGV, the antigen binding call was “binds”. Then YRTADVGV, with “no binding”.

On to FAGGGDLV, for which the antigen binding call is “no binding”. VKARGSVD: the antigen binding call was “binds”. With VEGGGSVD, the antigen binding call is listed as “no binding”. On to VKARGSGD, for which the antigen binding call is “binds”. Consider VKERGSVD, for which the antigen binding call is “binds”. The value for VKAAGSVD was “no binding”; that for FKARGSVD was “binds”. As for VTGTGSGD, the antigen binding call is “no binding”.

On to VKGKDSGD, for which the antigen binding call is reported as “no binding”. In the case of VEEEGSVD, the antigen binding call was “no binding”. Take FTETGSVD: the antigen binding call is reported as “no binding”. Then VTGTGYVF, with “no binding”; and FRGKGAGY, with “binds”; and YRGKGAAS, with “binds”. Then FRGKGAAS, with “binds”; and FRGKGASS, with “binds”. The value for VTGEDDGD was “no binding”; that for DAKENAGD was “no binding”.

For VAKEGAWV, the antigen binding call is listed as “no binding”. Turning to VEARNAGA, the antigen binding call is “no binding”. For DEGGTDVA, the antigen binding call is on record as “no binding”. Then SAEATDLY, with “no binding”. Regarding FAKAGFVA, the antigen binding call is listed as “no binding”. For the variant YRGKGAVS, the antigen binding call was “binds”.

For the variant FRGKGAVS, the antigen binding call is “binds”. Consider FRGKGAGS, for which the antigen binding call is recorded as “binds”.

As for YRRRGALF, the antigen binding call is given as “binds”. For the variant YRRRGSLF, the antigen binding call is given as “binds”. Then YKEGDSGV chain 1 R87K, with “no binding”. Turning to SKGRGALA, the antigen binding call was “binds”. Regarding YKGRGSLA, the antigen binding call was “binds”. Turning to FKGRGSLA, the antigen binding call is recorded as “binds”. The value for STGRAALA was “no binding”; that for YAGRGDLA was “no binding”; that for YKGGDDLA was “no binding”. YKGRGALA: the antigen binding call was “binds”. Turning to SKERGDVA, the antigen binding call is listed as “no binding”. As for FKEGGSAA, the antigen binding call was “no binding”. With VEEEGDWD, the antigen binding call was “no binding”. Take FKRAGSLA: the antigen binding call is on record as “binds”. VKGRSDSA: the antigen binding call is on record as “no binding”. For the variant YGKGGDLA, the antigen binding call is given as “no binding”. Regarding DKEEDSLA, the antigen binding call was “no binding”. On to SKGRSDGA, for which the antigen binding call is recorded as “no binding”.

For the variant YKKGGSLA, the antigen binding call was “binds”. Turning to SKGRSSLA, the antigen binding call is “binds”.

For the variant VGGTSDWA, the antigen binding call is “no binding”. On to SRGRGYGD, for which the antigen binding call is recorded as “no binding”. Consider SRGRGSVD, for which the antigen binding call is reported as “binds”.

Turning to SRGRGAVD, the antigen binding call is recorded as “binds”. Regarding SRTGSDVD, the antigen binding call was “no binding”. On to SGGKNSVD, for which the antigen binding call was “no binding”. Then SGEGGAAV, with “no binding”; and VRGRGALF, with “binds”; and YRGRGVLF, with “binds”. For YRGRGALF, the antigen binding call is “binds”.

Take VRGRGVSY: the antigen binding call was “no binding”.

Turning to AARADDWV, the antigen binding call is “no binding”.

Values taken from the emibetuzumab library of Makowski et al. (2022).
